Experimental data: PubChem BioAssay (NCATS)
Inconclusive results are not listed. Activity calls are given as the source filed them. Calls follow the shape of the dose curve; as a rule, active = well fitted curve in the direction sought with a large enough effect; inconclusive = small, poorly fitted or top-dose-only effect, or another doubt; inactive = no such curve, though single readings can be large; an effect the other way counts as inactive or inconclusive.

Experiments:
Es-2 = experiment: Primary qHTS to identify gynecologic anti-cancer compounds using libraries of approved drugs and bioactive compounds (AID 1345084); conditions: Gynecologic cancer cell panel viability, ATPlite luminescence, 48 h; series mostly up to 57.5 µM; also: nearly all actives have a fitted effect of over 55% in size; also: potency is read from the fitted curve at half-maximal effect
Method in brief: (§1)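 Cytotoxicity screen measuring ATP content by luciferase luminescence. Each compound is applied at five concentrations for 48 h at 37 C with 5% CO2.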

HeLa = experiment: as above; conditions: Gynecologic cancer cell panel viability, ATPlite luminescence, 48 h; series mostly up to 57.5 µM
Method in brief: as §1

Hek293T = experiment: as above; conditions: Gynecologic cancer cell panel viability, ATPlite luminescence, 48 h, control line for the selectivity index; series mostly up to 57.5 µM
Method in brief: as §1

JEG-3 = experiment: as above; conditions: Gynecologic cancer cell panel viability, ATPlite luminescence, 48 h; series mostly up to 57.5 µM
Method in brief: as §1

PA-1 = experiment: as above; conditions: Gynecologic cancer cell panel viability, ATPlite luminescence, 48 h; series mostly up to 57.5 µM
Method in brief: as §1

Tov-21-G = experiment: as above; conditions: Gynecologic cancer cell panel viability, ATPlite luminescence, 48 h; series mostly up to 57.5 µM
Method in brief: as §1

Tov112D = experiment: as above; conditions: Gynecologic cancer cell panel viability, ATPlite luminescence, 48 h; series mostly up to 57.5 µM
Method in brief: as §1

[1] = Drug repurposing screens with cells derived from glioblastoma tumor samples (AID 1345199); conditions: GBM patient neurospheres viability, ATP luminescence, 48 h; also: nearly all actives have a fitted effect of over 40% in size; also: potency is read from the fitted curve at half-maximal effect
Method in brief: (§2)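 Four patient lines of CD133+ GBM neurospheres were screened at several concentrations; hits were retested in those lines plus three slower-growing GBM lines, using 48-hour treatment and ATP-based viability.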

OV90 = experiment: Primary qHTS to identify gynecologic anti-cancer compounds using libraries of approved drugs and bioactive compounds (AID 1345084); conditions: Gynecologic cancer cell panel viability, ATPlite luminescence, 48 h; series mostly up to 57.5 µM; also: nearly all actives have a fitted effect of over 55% in size; also: potency is read from the fitted curve at half-maximal effect
Method in brief: as §1

astro = experiment: Drug repurposing screens with cells derived from glioblastoma tumor samples (AID 1345199); conditions: viability, ATP luminescence, 48 h; series mostly up to 45.9 µM; also: nearly all actives have a fitted effect of over 40% in size; also: potency is read from the fitted curve at half-maximal effect
Method in brief: as §2

CASKI = experiment: Primary qHTS to identify gynecologic anti-cancer compounds using libraries of approved drugs and bioactive compounds (AID 1345084); conditions: Gynecologic cancer cell panel viability, ATPlite luminescence, 48 h; series mostly up to 57.5 µM; also: nearly all actives have a fitted effect of over 55% in size; also: potency is read from the fitted curve at half-maximal effect
Method in brief: as §1

SKOV3 = experiment: as above; conditions: Gynecologic cancer cell panel viability, ATPlite luminescence, 48 h; series mostly up to 57.5 µM
Method in brief: as §1

[2] = qHTS assay to identify inhibitors of the type 1 interferon - major histocompatibility complex class I in skeletal muscle: Counter screen cell viability and HiBit confirmation (AID 1347412); conditions: iHSKM muscle cells + IFN-b, HiBiT or CellTiter-Glo, 24 h; Potency: HiBiT unless noted; Viability, at 45.9 µM (top of the series); also: nearly all actives have a fitted effect of over 60% in size
Method in brief: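 Human myoblast knock-in line, 4.0 ng/ml IFN-beta stimulation, 24 h compound treatment. Endpoints: HiBiT lytic luminescence (HLA-B level) and CellTiter Glo (ATP). Dosing 12 concentrations, 3-fold steps, 46 uM highest final.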

[3] = at 46.1 µM (top of the series), tumour line C
[4] = at 20 µM (top of the series), tumour line C
[5] = at 21.2 µM (top of the series), tumour line B
[6] = at 45.9 µM (top of the series), tumour line B
[7] = at 45.9 µM (top of the series), tumour line D
[8] = at 46 µM (top of the series), tumour line A
[9] = at 21.2 µM (top of the series), tumour line D
% is scaled to controls: 0 for no effect and ±100 for the full control effect.

Clc1ccc2c(c1)CCc1cccnc1C2=C1CCNCC1
active: Potency ([1]; tumour line A) 5.01 µM | Potency ([1]; tumour line B) 12.6 µM | Potency ([1]; tumour line D) 20 µM
inactive: Potency (Es-2) | Potency (HeLa) | Potency (Hek293T) | Potency (JEG-3) | Potency (PA-1) | Potency (Tov-21-G) | Potency (Tov112D) | activity, negative = cell killing [1, 3] 0.244%

C[C@@H]1CN(CCCn2c3ccccc3c3ccccc32)C[C@H](C)N1
active: Potency (OV90) 25.1 µM | Potency (astro) 12.6 µM

CCCCOc1cc(C(=O)NCCN(CC)CC)c2ccccc2n1
inactive: Potency (CASKI) | Potency (Hek293T) | Potency (JEG-3) | Potency (Tov112D) | activity, negative = cell killing [1, 4] 9.91% | activity, negative = cell killing [1, 5] -15.3% | Potency (astro)
active: Potency ([1]; tumour line A) 3.98 µM

CCCn1c(=O)[nH]c(=O)c2[nH]cnc21
inactive: activity, negative = cell killing [1, 6] -19.3% | activity, negative = cell killing [1, 7] 9.35% | activity, negative = cell killing [1, 8] -17.3% | activity, negative = cell killing [1, 3] -18.8% | Potency (astro)

C[n+]1c2cc(N)ccc2cc2ccc(N)cc21 (tested in a mixture with another compound)
active: Potency (Es-2) 15.8 µM | Potency (HeLa) 8.91 µM | Potency (Hek293T) 10 µM | Potency (PA-1) 5.01 µM | Potency (SKOV3) 12.6 µM | Potency (Tov-21-G) 28.2 µM | Potency ([1]; tumour line A) 35.5 µM | Potency ([1]; tumour line B) 11.2 µM | Potency ([1]; tumour line D) 5.01 µM | Potency (astro) 11.2 µM
inactive: activity, negative = cell killing [1, 3] -16%

COc1ccc(CCN2CCC(Nc3nc4ccccc4n3Cc3ccc(F)cc3)CC2)cc1
active: Potency (HeLa) 28.2 µM

CC(C)N=C(N)/N=C(\N)Nc1ccc(Cl)cc1
active: Potency (SKOV3) 28.2 µM
inactive: Potency (HeLa) | Potency (Hek293T) | Potency (JEG-3) | Potency (OV90) | Potency (PA-1) | Potency (Tov-21-G) | Potency (Tov112D) | activity, negative = cell killing [1, 4] -3.45% | activity, negative = cell killing [1, 5] -11.2% | activity, negative = cell killing [1, 9] -20.6% | Potency (astro)

COc1cc(C=C2CCC/C(=C\c3ccc(O)c(OC)c3)C2=O)ccc1O
inactive: Potency (Es-2) | Potency (Hek293T) | Potency (OV90) | Potency [2]
active: Potency (astro) 20 µM

CCCCOc1ccc(C(=O)CCN2CCCCC2)cc1
inactive: Potency (CASKI) | Potency (HeLa) | Potency (JEG-3) | Potency (OV90) | Potency (PA-1) | Potency (Tov-21-G) | Potency (Tov112D) | activity, negative = cell killing [1, 4] -2.49% | Potency (astro)
active: Potency ([1]; tumour line A) 4.47 µM

Nc1cc(Cl)c(NC2=NCCN2)c(Cl)c1
inactive: activity, negative = cell killing [1, 6] -8.4% | activity, negative = cell killing [1, 7] -1.45% | activity, negative = cell killing [1, 8] -27.8% | activity, negative = cell killing [1, 3] -9.7%

CCCC1O[C@@H]2C[C@H]3[C@@H]4CCC5=CC(=O)C=C[C@]5(C)[C@H]4[C@@H](O)C[C@]3(C)[C@]2(C(=O)CO)O1 (some centres undefined)
inactive: activity, negative = cell killing [1, 6] -17.2% | activity, negative = cell killing [1, 7] -5.46% | activity, negative = cell killing [1, 3] -20.2% | Potency (astro)

CCC(NC(C)C)C(O)c1ccc(O)c(O)c1 (centres undefined)
inactive: activity, negative = cell killing [1, 6] -1.77% | activity, negative = cell killing [1, 7] 12.5% | activity, negative = cell killing [1, 8] -20.2% | activity, negative = cell killing [1, 3] -19.2% | Potency (astro)

CC(=O)N(O)CCCCCNC(=O)CCC(=O)N(O)CCCCCNC(=O)CCC(=O)N(O)CCCCCN
inactive: Potency (CASKI) | Potency (HeLa) | Potency (SKOV3) | Potency (Tov-21-G) | activity, negative = cell killing [1, 4] 5.11% | activity, negative = cell killing [1, 5] -16.9% | activity, negative = cell killing [1, 9] -9.85% | activity, negative = cell killing ([1]; at 21.3 µM (top of the series), tumour line A) -22.8%
active: Potency (OV90) 6.31 µM

CNCCC=C1c2ccccc2CCc2ccccc21
inactive: activity, negative = cell killing [1, 3] -6.98%
active: Potency ([1]; tumour line A) 6.31 µM | Potency ([1]; tumour line B) 22.4 µM | Potency (astro) 11.2 µM

CCN(CC)CCOc1ccc(C(O)(Cc2ccc(Cl)cc2)c2ccc(C)cc2)cc1 (centres undefined)
active: Potency (OV90) 17.8 µM | Potency (astro) 22.4 µM
inactive: Potency (HeLa) | Potency (JEG-3)

O=C(O)c1cc2cc(Cc3cccnc3)ccc2o1
inactive: activity, negative = cell killing [1, 6] -16.4% | activity, negative = cell killing [1, 7] -17.6% | Potency (astro)

C1CCc2nnnn2CC1
inactive: activity, negative = cell killing [1, 6] -2.41% | activity, negative = cell killing [1, 7] -3.11% | activity, negative = cell killing [1, 8] -28.5% | activity, negative = cell killing [1, 3] -27%

O=c1c(-c2ccccc2)c1-c1ccccc1
inactive: Potency (HeLa) | Potency (JEG-3) | Potency (Tov-21-G)
active: Potency (astro) 12.6 µM

CC(=O)c1ccc2c(c1)N(CCCN1CCC(CCO)CC1)c1ccccc1S2
inactive: Potency (Es-2) | Potency (HeLa) | Potency (Hek293T) | Potency (JEG-3) | Potency (SKOV3) | Potency (Tov-21-G) | Potency (Tov112D) | activity, negative = cell killing [1, 4] 17.8% | activity, negative = cell killing [1, 5] -21.7%
active: Potency ([1]; tumour line A) 11.2 µM

Cc1cccc(C)c1NC(=O)CN1CCN(CCCC(c2ccc(F)cc2)c2ccc(F)cc2)CC1
inactive: Potency (CASKI) | Potency (Es-2) | Potency (Hek293T) | Potency (JEG-3) | Potency (Tov-21-G) | Potency (Tov112D) | Potency (astro)

C[C@@H]1C(=O)NC2=Nc3cccc(Cl)c3CN21
inactive: activity, negative = cell killing [1, 6] -5.98% | activity, negative = cell killing [1, 7] -24.2% | activity, negative = cell killing [1, 3] -18.1% | Potency (astro)

COc1cc(NS(C)(=O)=O)ccc1Nc1c2ccccc2nc2ccccc12
active: Potency (astro) 11.2 µM

C[C@]12CC[C@@H]3c4ccc(O)cc4CC[C@H]3[C@@H]1CC[C@@H]2O
inactive: activity, negative = cell killing [1, 6] -16.2% | activity, negative = cell killing [1, 3] -20.5%
active: Potency ([1]; tumour line A) 31.6 µM

CC(C)C[C@H]1C(=O)N2CCC[C@H]2[C@]2(O)O[C@](NC(=O)[C@@H]3C=C4c5cccc6[nH]c(Br)c(c56)C[C@H]4N(C)C3)(C(C)C)C(=O)N12
active: Potency ([1]; tumour line A) 2.24 µM
inactive: activity, negative = cell killing [1, 6] -7.46% | activity, negative = cell killing [1, 3] 12.4% | Potency (astro)

CC(=O)O[C@H]1C[C@@H]2CC[C@@H]3[C@H](CC[C@@]4(C)[C@H]3C[C@H]([N+]3(C)CCCCC3)[C@@H]4OC(C)=O)[C@@]2(C)C[C@@H]1[N+]1(C)CCCCC1
inactive: activity, negative = cell killing [1, 6] 7.88% | activity, negative = cell killing [1, 7] -21.6% | activity, negative = cell killing [1, 8] -27.9% | activity, negative = cell killing [1, 3] -11.1% | Potency (astro)

COC(=O)[C@H]1[C@H]2C[C@H]3c4[nH]c5ccccc5c4CCN3C[C@H]2CC[C@@H]1O
inactive: activity, negative = cell killing [1, 6] -4.34% | activity, negative = cell killing [1, 7] -13.5% | activity, negative = cell killing [1, 3] 4.13% | Potency (astro)
